# From the supplement of paper PMC4466140
# Legend:
# Assay in all cases: SPOT peptide array binding signal intensity (averaged, normalized) (arbitrary units (background-subtracted, floor 0; scale differs between SH3 domains)); higher = stronger binding of the SH3 domain to the peptide
# AgAbp1 = biological target: AgAbp1
# Method in brief: (§1)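 Spot intensities were captured after detection with anti-GST antibody, an HRP-linked anti-mouse secondary and luminol, and quantified with Genespotter. The probes were GST-fused SH3 domains from four yeast species, produced in E. coli BL21(DE3), purified on glutathione Sepharose and incubated at 10 μg/ml overnight at 4°C on cellulose-bound synthetic 15-mer peptides with cysteines replaced by serines. Binding signal is the normalized, background-subtracted spot intensity averaged over replicates, and its arbitrary units differ between domains.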
# AgBbc1 = biological target: AgBbc1
# Method in brief: as §1
# AgBem1-D1 = biological target: AgBem1-D1
# Method in brief: as §1
# AgBzz1-D1 = biological target: AgBzz1-D1
# Method in brief: as §1
# AgBzz1-D2 = biological target: AgBzz1-D2
# Method in brief: as §1
# AgCyk3 = biological target: AgCyk3
# Method in brief: as §1
# AgFus1 = biological target: AgFus1
# Method in brief: as §1
# AgHof1 = biological target: AgHof1
# Method in brief: as §1
# AgHse1 = biological target: AgHse1
# Method in brief: as §1
# AgLsb1 = biological target: AgLsb1
# Method in brief: as §1
# AgLsb4 = biological target: AgLsb4
# Method in brief: as §1
# AgMyo5 = biological target: AgMyo5
# Method in brief: as §1
# AgNbp2 = biological target: AgNbp2
# Method in brief: as §1
# AgRvs167 = biological target: AgRvs167
# Method in brief: as §1
# AgSho1 = biological target: AgSho1
# Method in brief: as §1
# AgSla1-D1-D2 = biological target: AgSla1-D1-D2
# Method in brief: as §1
# AgSla1-D3 = biological target: AgSla1-D3
# Method in brief: as §1
# CaAbp1-D1 = biological target: CaAbp1-D1
# Method in brief: as §1
# CaAbp1-D2 = biological target: CaAbp1-D2
# Method in brief: as §1
# CaBbc1 = biological target: CaBbc1
# Method in brief: as §1
# CaBem1-D1 = biological target: CaBem1-D1
# Method in brief: as §1
# CaBzz1-D1 = biological target: CaBzz1-D1
# Method in brief: as §1
# CaBzz1-D2 = biological target: CaBzz1-D2
# Method in brief: as §1
# CaCyk3 = biological target: CaCyk3
# Method in brief: as §1
# CaFus1 = biological target: CaFus1
# Method in brief: as §1
# CaHof1 = biological target: CaHof1
# Method in brief: as §1
# CaHse1 = biological target: CaHse1
# Method in brief: as §1
# CaLsb1 = biological target: CaLsb1
# Method in brief: as §1
# CaLsb4 = biological target: CaLsb4
# Method in brief: as §1
# CaMyo5 = biological target: CaMyo5
# Method in brief: as §1
# CaNbp2 = biological target: CaNbp2
# Method in brief: as §1
# CaRvs167 = biological target: CaRvs167
# Method in brief: as §1
# CaRvs167-3 = biological target: CaRvs167-3
# Method in brief: as §1
# CaSho1 = biological target: CaSho1
# Method in brief: as §1
# CaSla1-D1-D2 = biological target: CaSla1-D1-D2
# Method in brief: as §1
# CaSla1-D3 = biological target: CaSla1-D3
# Method in brief: as §1
# ScAbp1 = biological target: ScAbp1
# Method in brief: as §1
# ScBbc1 = biological target: ScBbc1
# Method in brief: as §1
# ScBem1-D1 = biological target: ScBem1-D1
# Method in brief: as §1
# ScBzz1-D1 = biological target: ScBzz1-D1
# Method in brief: as §1
# ScBzz1-D2 = biological target: ScBzz1-D2
# Method in brief: as §1
# ScCyk3 = biological target: ScCyk3
# Method in brief: as §1
# ScFus1 = biological target: ScFus1
# Method in brief: as §1
# ScHof1 = biological target: ScHof1
# Method in brief: as §1
# ScHse1 = biological target: ScHse1
# Method in brief: as §1
# ScLsb1 = biological target: ScLsb1
# Method in brief: as §1
# ScLsb2 = biological target: ScLsb2
# Method in brief: as §1
# ScLsb3 = biological target: ScLsb3
# Method in brief: as §1
# ScLsb4 = biological target: ScLsb4
# Method in brief: as §1
# ScMyo3 = biological target: ScMyo3
# Method in brief: as §1
# ScMyo5 = biological target: ScMyo5
# Method in brief: as §1
# ScNbp2 = biological target: ScNbp2
# Method in brief: as §1
# ScPex13 = biological target: ScPex13
# Method in brief: as §1
# ScRvs167 = biological target: ScRvs167
# Method in brief: as §1
# ScSho1 = biological target: ScSho1
# Method in brief: as §1
# ScSla1-D1-D2 = biological target: ScSla1-D1-D2
# Method in brief: as §1
# ScSla1-D3 = biological target: ScSla1-D3
# Method in brief: as §1
# SpAbp1-D1 = biological target: SpAbp1-D1
# Method in brief: as §1
# SpBbc1 = biological target: SpBbc1
# Method in brief: as §1
# SpBzz1-D1 = biological target: SpBzz1-D1
# Method in brief: as §1
binder,measurement,setting,value
NRARYLPQNPDIIAG,SPOT peptide array binding signal intensity,AgAbp1,≤ 0
same,SPOT peptide array binding signal intensity,AgBbc1,≤ 0
same,SPOT peptide array binding signal intensity,AgBem1-D1,≤ 0
same,SPOT peptide array binding signal intensity,AgBzz1-D1,9
same,SPOT peptide array binding signal intensity,AgBzz1-D2,19
same,SPOT peptide array binding signal intensity,AgCyk3,≤ 0
same,SPOT peptide array binding signal intensity,AgFus1,8
same,SPOT peptide array binding signal intensity,AgHof1,3.5
same,SPOT peptide array binding signal intensity,AgHse1,85
same,SPOT peptide array binding signal intensity,AgLsb1,1
same,SPOT peptide array binding signal intensity,AgLsb4,7
same,SPOT peptide array binding signal intensity,AgMyo5,0.5
same,SPOT peptide array binding signal intensity,AgNbp2,≤ 0
same,SPOT peptide array binding signal intensity,AgRvs167,0.5
same,SPOT peptide array binding signal intensity,AgSho1,1
same,SPOT peptide array binding signal intensity,AgSla1-D1-D2,2
same,SPOT peptide array binding signal intensity,AgSla1-D3,3.25
same,SPOT peptide array binding signal intensity,CaAbp1-D1,≤ 0
same,SPOT peptide array binding signal intensity,CaAbp1-D2,≤ 0
same,SPOT peptide array binding signal intensity,CaBbc1,≤ 0
same,SPOT peptide array binding signal intensity,CaBem1-D1,≤ 0
same,SPOT peptide array binding signal intensity,CaBzz1-D1,58
same,SPOT peptide array binding signal intensity,CaBzz1-D2,26.5
same,SPOT peptide array binding signal intensity,CaCyk3,≤ 0
same,SPOT peptide array binding signal intensity,CaFus1,29
same,SPOT peptide array binding signal intensity,CaHof1,≤ 0
same,SPOT peptide array binding signal intensity,CaHse1,13.8
same,SPOT peptide array binding signal intensity,CaLsb1,1
same,SPOT peptide array binding signal intensity,CaLsb4,4
same,SPOT peptide array binding signal intensity,CaMyo5,4.25
same,SPOT peptide array binding signal intensity,CaNbp2,59
same,SPOT peptide array binding signal intensity,CaRvs167,4.17
same,SPOT peptide array binding signal intensity,CaRvs167-3,1.75
same,SPOT peptide array binding signal intensity,CaSho1,17.5
same,SPOT peptide array binding signal intensity,CaSla1-D1-D2,≤ 0
same,SPOT peptide array binding signal intensity,CaSla1-D3,≤ 0
same,SPOT peptide array binding signal intensity,ScAbp1,7.5
same,SPOT peptide array binding signal intensity,ScBbc1,≤ 0
same,SPOT peptide array binding signal intensity,ScBem1-D1,7
same,SPOT peptide array binding signal intensity,ScBzz1-D1,7
same,SPOT peptide array binding signal intensity,ScBzz1-D2,≤ 0
same,SPOT peptide array binding signal intensity,ScCyk3,3
same,SPOT peptide array binding signal intensity,ScFus1,≤ 0
same,SPOT peptide array binding signal intensity,ScHof1,1.5
same,SPOT peptide array binding signal intensity,ScHse1,647
same,SPOT peptide array binding signal intensity,ScLsb1,1.5
same,SPOT peptide array binding signal intensity,ScLsb2,≤ 0
same,SPOT peptide array binding signal intensity,ScLsb3,58
same,SPOT peptide array binding signal intensity,ScLsb4,≤ 0
same,SPOT peptide array binding signal intensity,ScMyo3,≤ 0
same,SPOT peptide array binding signal intensity,ScMyo5,9.25
same,SPOT peptide array binding signal intensity,ScNbp2,≤ 0
same,SPOT peptide array binding signal intensity,ScPex13,2.75
same,SPOT peptide array binding signal intensity,ScRvs167,5.83
same,SPOT peptide array binding signal intensity,ScSho1,87.5
same,SPOT peptide array binding signal intensity,ScSla1-D1-D2,≤ 0
same,SPOT peptide array binding signal intensity,ScSla1-D3,≤ 0
same,SPOT peptide array binding signal intensity,SpAbp1-D1,≤ 0
same,SPOT peptide array binding signal intensity,SpBbc1,≤ 0
same,SPOT peptide array binding signal intensity,SpBzz1-D1,31.5
